Composite z-score data for 36 molecules are collected here from PubChem BioAssay.

One assay has as its target Calmodulin-1 (Homo sapiens) (UniProt P0DP23). Briefly: small molecules binding calmodulin-1 with EGTA – biochemical, small-molecule microarray, Cy5-labelled CALM1, profiling panel (AID 1111).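 Also: labelled calmodulin applied in Tris saline Tween buffer holding calcium plus EGTA and DTT.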 The conditions noted are these: Cy5-CALM1 binding fluorescence, higher = more signal.
Take `COCCOC(=O)N1C(=O)[C@@]2(c3cc(C#CCCO)ccc31)[C@H](c1ccc(O)cc1)N1[C@H](c3ccccc3)[C@H](c3ccccc3)OC(=O)[C@H]1[C@@H]2C(=O)Nc1nc2ccccc2s1`: the composite z-score amounted to 0.207. The molecule `COc1cc2c(cc1OC)CN(C(=O)[C@@H]1[C@H]3C(=O)O[C@H](c4ccccc4)[C@H](c4ccccc4)N3[C@H](c3ccccc3OCCO)[C@@]13C(=O)Nc1ccccc13)CC2` registered a composite z-score of 0.421. For the molecule `COc1ccc([Si](C)(C)[C@H]2[C@H](CCO)O[C@@]3(C(=O)N(Cc4ccc(N5CCCCC5=O)cc4)c4ccccc43)[C@@H]2C)cc1`, the composite z-score was determined as 1.49. On to `CCCCO[C@H]1C[C@H]2C(Br)=C[C@@]1(CO)C(=O)[C@]21CO1`, for which the composite z-score was -0.795. On the same count and under the same terms, then `CCOC(=O)C[C@H]1[C@H](OC(=O)c2ccccc2-c2ccccc2)[C@@H](NC(=O)C2CCCCC2)c2cc(OCCCO)ccc2N1C(=O)c1ccccc1`, with -0.0784; and `CO[C@H]1COC(=O)[C@H](C)NC(=O)CC=C[C@@H](C)[C@H](NS(=O)(=O)c2ccc(C)cc2)COC(=O)[C@@H](OCc2ccccc2)C=C[C@@H]1C`, with -0.967; and `CC(C)CNC(=O)[C@@]1(C)c2ccccc2C(=O)N(Cc2ccc(OC(F)(F)F)cc2)[C@H]1c1ccc(CO)cc1`, with -0.381.

Turning to `CC(C)C[C@@H]1NC(=O)[C@H]2C[C@@H](C(=O)NCCCCCC[N+](C)(C)C)[C@@H](c3ccc(O)cc3)N2C1=O`, the composite z-score was -0.602. `C=CC[C@@]1(C(=O)NCC(O)CO)N=C(c2ccc(OCCCO)cc2)O[C@@H]1c1ccccc1CN=[N+]=[N-]` (stereo not given in full) registered a composite z-score of 0.778.

The next assay shares this target. Nature of the assay: small molecules binding Ca-loaded calmodulin-1 – biochemical, small-molecule microarray, Cy5-labelled CALM1, plus calcium, artefact control for SMM control-protein annotation, profiling panel (AID 1112).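 Also: score merges spot fluorescence with signal to noise from triplicate slides.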 The settings on record: Cy5-CALM1 binding fluorescence, higher = more signal.
Consider `COCCOC(=O)N1C(=O)[C@@]2(c3cc(C#CC4(O)CCCCCC4)ccc31)[C@H](C(=O)N1CCCCCCC1)[C@H]1C(=O)O[C@H](c3ccccc3)[C@H](c3ccccc3)N1[C@@H]2c1ccc(O)cc1`, for which the composite z-score came out at 0.639.

Take `C=CCC(OC(C)=O)[C@@H]1[C@@H](N(Cc2cc3ccccc3o2)C(=O)Cc2ccc(F)cc2)c2cc(OCCCO)ccc2N1C(=O)c1ccc(-c2ccccc2)cc1` (stereo not given in full): the composite z-score is 1.14. In the case of `O=C(CS)NCCCCCNC(=O)[C@H]1C[C@H]2C(=O)N[C@@H](Cc3ccccc3)C(=O)N2[C@H]1c1ccc(O)cc1`, the composite z-score was found to be 0.748. In the case of `CO[C@H]1COC(=O)CC=C[C@@H](C)COC(=O)[C@@H](C)NC(=O)CC=C[C@@H]1C`, the composite z-score is -3.57. For the molecule `CCC(=O)[C@]12O[C@@]3([C@@H]4C(=O)OCC[C@@H]41)N(Cc1ccccc1)C(C)=C(C(=O)OC)[C@@H](c1ccccc1)N3C2=O`, the composite z-score was -0.0047.

Regarding `C[C@]1(C(=O)NCCN2CCOCC2)c2ccccc2C(=O)N(Cc2ccccc2)[C@H]1c1ccc(CO)cc1`, the composite z-score was determined as 0.349. In the case of `CC[C@H]1C2=C3C(CC[C@H]4C(OC)OC[C@](C)([C@@H]34)N(C(=O)OC(C)(C)C)C2)C(CO)C1CO` (stereo not given in full), the composite z-score came to 1.38.

As for `O=C1c2ccccc2[C@@]2(Cc3ccccc3N(CC(F)(F)F)C2=O)[C@H](c2ccc(CO)cc2)N1C1CCCCC1`, the composite z-score is 0.017. `C=C(C(=O)CC[C@H](OC(=O)c1ccccc1-c1ccccc1C(=O)O)c1ccc(CO)o1)C(C)C`: the composite z-score is -0.698. On the same count and under the same terms, then `CC1=C([C@H](O)CCc2ccccc2)[C@H](CO)[C@@H]2C(=O)N(Cc3ccccc3)C(=O)[C@@H]2C1`, with -0.503; and `O=C1O[C@H](c2ccccc2)[C@H](c2ccccc2)N2[C@H]1[C@@H](C(=O)NC[C@H](O)c1ccccc1)[C@]1(C(=O)Nc3ccc(C#CC4=CCCCC4)cc31)[C@H]2c1ccc(OCCO)cc1`, with 0.385; and `COc1cc(Cc2cc3c(c(CCc4ccccc4)n2)[Si](C(C)C)(C(C)C)OC3)cc(OC)c1OC`, with -0.182. The same measure, in the same setting: then `CO[C@H]1O[C@H](CO)[C@@H](OC(=O)CCc2ccccc2)[C@@H]2OC(=O)[C@H](Cc3cccc(Br)c3)C/C=C/C[C@@H](Cc3cccc(Br)c3)C(=O)O[C@@H]12`, with -0.282. As for `Cc1ccc(S[C@]2(C(=O)NCCCN(C)C)CC(=O)N(C3CCCCC3)[C@@H]2c2ccc(CO)cc2I)cc1`, the composite z-score amounted to 0.49. Still for that read-out and setting: to `COC(=O)[C@@]1(Cc2ccccc2CN=[N+]=[N-])N=C(c2ccc(OCCCO)cc2)O[C@H]1c1ccccc1N=[N+]=[N-]` belongs -0.17; to `CO[C@@H]1COC(=O)[C@H](C)NC(=O)CC=C[C@@H](C)[C@H](OC)COC(=O)[C@H](C)NC(=O)CC=C[C@H]1C`, -1.26; to `COCCOC(=O)N1C(=O)[C@@]2(c3cc(C#CCNC(N)=O)ccc31)[C@H](c1ccc(OCCO)cc1)N1[C@H](c3ccccc3)[C@H](c3ccccc3)OC(=O)[C@H]1[C@@H]2C(=O)Nc1nc2ccccc2s1`, 0.701. The same measure, in the same setting: to `C=CC[C@@]1(C(=O)N2CCOCC2)N=C(c2ccc(OCCCO)cc2)O[C@@H]1c1ccccc1` belongs 0.0806. Turning to `COc1cc2c(cc1OC)CN(C(=O)[C@H]1[C@@H]3C(=O)O[C@@H](c4ccccc4)[C@@H](c4ccccc4)N3[C@@H](c3ccc(O)cc3)[C@]13C(=O)Nc1ccc(C#CC4(O)CCCCCC4)cc13)CC2`, the composite z-score amounted to 1.2.

In the case of `O=C/C=C/c1ccccc1Cl`, the composite z-score was determined as 0.618.

For the molecule `C=CCC(OC(C)=O)[C@@H]1[C@@H](N(Cc2cccc3ccccc23)C(=O)Cc2ccc(F)cc2)c2cc(OCCCO)ccc2N1C(=O)Cc1ccc2ccccc2c1` (stereo not given in full), the composite z-score was found to be 0.158. In the case of `CC(=O)NCCCC[C@@H]1NC(=O)[C@@H]2C[C@H](C(=O)NCCCCCNC(=O)CS)[C@H](c3ccc(O)cc3)N2C1=O`, the composite z-score was found to be 0.503. Still for that read-out and setting: then `C[N+](C)(C)CCCCNC(=O)[C@@H]1C[C@@H]2C(=O)N3CCC[C@H]3C(=O)N2[C@@H]1c1cccc(OCCO)c1`, with 0.658; and `O=C(NCC(O)CO)[C@]1(Cc2ccccc2)N=C(c2ccc(OCCCO)cc2)O[C@@H]1c1ccccc1` (stereo not given in full), with 1.31; and `COC(=O)Cn1c(C(=O)N2CCCC2)cc2c1C[C@H]1CN(C(=O)c3ccccc3)[C@@](Cc3ccccc3)(C(=O)OC)[C@@H]21`, with 0.589. As to `CCOC(=O)[C@H]1C/C=C/C[C@H](C(=O)OCC)C(=O)O[C@H]2[C@@H](OC)O[C@H](CO)[C@@H](OC(=O)Nc3ccc(Br)cc3)[C@@H]2OC1=O`, the composite z-score is 0.155. As for `CO[C@@H]1COC(=O)[C@@H]2CCCN2C(=O)CC=C[C@@H](C)[C@H](OC)COC(=O)[C@@H]2CCCN2C(=O)CC=C[C@H]1C`, the composite z-score is -2.31. As for `COCCOC(=O)N1C(=O)[C@@]2(c3cc(C#CCCO)ccc31)[C@H](c1ccc(O)cc1)N1[C@H](c3ccccc3)[C@H](c3ccccc3)OC(=O)[C@H]1[C@@H]2C(=O)Nc1nc2ccccc2s1`, the composite z-score was -0.567. On to `COc1cc2c(cc1OC)CN(C(=O)[C@@H]1[C@H]3C(=O)O[C@H](c4ccccc4)[C@H](c4ccccc4)N3[C@H](c3ccccc3OCCO)[C@@]13C(=O)Nc1ccccc13)CC2`, for which the composite z-score turned out to be 0.234. With `COc1ccc([Si](C)(C)[C@H]2[C@H](CCO)O[C@@]3(C(=O)N(Cc4ccc(N5CCCCC5=O)cc4)c4ccccc43)[C@@H]2C)cc1`, the composite z-score came out at 1.02. Take `CCCCO[C@H]1C[C@H]2C(Br)=C[C@@]1(CO)C(=O)[C@]21CO1`: the composite z-score was -1.33. For the molecule `CCOC(=O)C[C@H]1[C@H](OC(=O)c2ccccc2-c2ccccc2)[C@@H](NC(=O)C2CCCCC2)c2cc(OCCCO)ccc2N1C(=O)c1ccccc1`, the composite z-score is -0.083.

As to `CO[C@H]1COC(=O)[C@H](C)NC(=O)CC=C[C@@H](C)[C@H](NS(=O)(=O)c2ccc(C)cc2)COC(=O)[C@@H](OCc2ccccc2)C=C[C@@H]1C`, the composite z-score is -1.02. As for `CC(C)CNC(=O)[C@@]1(C)c2ccccc2C(=O)N(Cc2ccc(OC(F)(F)F)cc2)[C@H]1c1ccc(CO)cc1`, the composite z-score worked out at 0.787. `CC(C)C[C@@H]1NC(=O)[C@H]2C[C@@H](C(=O)NCCCCCC[N+](C)(C)C)[C@@H](c3ccc(O)cc3)N2C1=O`: the composite z-score is -0.781. Consider `C=CC[C@@]1(C(=O)NCC(O)CO)N=C(c2ccc(OCCCO)cc2)O[C@@H]1c1ccccc1CN=[N+]=[N-]` (stereo not given in full), for which the composite z-score is -0.0262.
